Assay results from PubChem BioAssay AID1159580 (chemical genetic matrix, 2015).
About 2,000 (36%) of roughly 5,500 compounds were called active. Another 18% or so got no clear call; they are omitted. Cut-off read from the data, not from the text of the source: active = normalized growth mostly below about 0.91 (no sharp cut-off); inconclusive = no clear call, values can overlap the other calls; inactive = mostly above about 0.92. The list shows a part of the results.

Experiment: chemical genetic growth profiling, strain panel (AID 1159580);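 note: tested at 20 µM; growth read once vehicle control cultures reached saturation at 30 °C; 1 = growth at the plate median or of vehicle wells; lower values mean less growth of the strain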
Details: growth OD

Measured: normalized growth

COP(=O)(OC)OC=C(Cl)Cl
inactive: S. cerevisiae deletion strains, locus YJR075W, strain HOC1, active compounds read low 0.962 | S. cerevisiae deletion strains, locus YKL009W, strain mrt4, active compounds read low 0.951 | S. cerevisiae deletion strains, locus YKL068W, active compounds read low 0.986 | S. cerevisiae deletion strains, locus YKL085W, strain MDH1 (second series), active compounds read low 0.981 | S. cerevisiae deletion strains, locus YKL085W, strain MDH1, active compounds read low 0.981 | S. cerevisiae deletion strains, locus YKL160W, strain elf1, active compounds read low 0.999 | S. cerevisiae deletion strains, locus YKL190W, strain CNB1, active compounds read low 0.994 | S. cerevisiae deletion strains, locus YKR001C, strain vps1, active compounds read low 0.992 | S. cerevisiae deletion strains, locus YKR026C, strain gcn3, active compounds read low 1.01 | S. cerevisiae deletion strains, locus YKR091W, strain srl3, active compounds read low 0.997 | S. cerevisiae deletion strains, locus YLL001W, strain dnm1, active compounds read low 1.01 | S. cerevisiae deletion strains, locus YLL026W, active compounds read low 0.997 | S. cerevisiae deletion strains, locus YLL041C, strain sdh2, active compounds read low 1 | S. cerevisiae deletion strains, locus YLR027C, strain aat2, active compounds read low 1 | S. cerevisiae deletion strains, locus YLR039C, strain RIC1, active compounds read low 0.979 | S. cerevisiae deletion strains, locus YLR058C, strain SHM2, active compounds read low 0.983 | S. cerevisiae deletion strains, locus YLR102C, strain apc9, active compounds read low 0.977 | S. cerevisiae deletion strains, locus YLR113W, strain HOG1, active compounds read low 1.02 | S. cerevisiae deletion strains, locus YLR221C, strain rsa3, active compounds read low 0.999 | S. cerevisiae deletion strains, locus YLR258W, strain gsy2, active compounds read low 0.999 | S. cerevisiae deletion strains, locus YLR262C, strain YPT6 (second series), active compounds read low 1.01 | S. cerevisiae deletion strains, locus YLR262C, strain YPT6, active compounds read low 0.97 | S. cerevisiae deletion strains, locus YLR268W, strain sec22, active compounds read low 0.996 | S. cerevisiae deletion strains, locus YLR320W, strain mms22, active compounds read low 1.01 | S. cerevisiae deletion strains, locus YLR330W, strain CHS5, active compounds read low 0.996 | S. cerevisiae deletion strains, locus YLR342W, strain FKS1 (second series), active compounds read low 0.971 | S. cerevisiae deletion strains, locus YLR342W, strain FKS1, active compounds read low 0.983 | S. cerevisiae deletion strains, locus YLR357W, strain rsc2, active compounds read low 1.07 | S. cerevisiae deletion strains, locus YLR370C, strain arc18, active compounds read low 0.999 | S. cerevisiae deletion strains, locus YLR371W, strain rom2, active compounds read low 0.989 | S. cerevisiae deletion strains, locus YLR384C, strain iki3, active compounds read low 0.998 | S. cerevisiae deletion strains, locus YLR418C, strain cdc73, active compounds read low 1.01 | S. cerevisiae deletion strains, locus YML016C, strain PPZ1, active compounds read low 0.986 | S. cerevisiae deletion strains, locus YML032C, strain rad52, active compounds read low 0.978 | S. cerevisiae deletion strains, locus YML120C, strain ndi1, active compounds read low 0.981 | S. cerevisiae deletion strains, locus YML124C, strain tub3, active compounds read low 0.992 | S. cerevisiae deletion strains, locus YMR058W, strain fet3, active compounds read low 0.994 | S. cerevisiae deletion strains, locus YMR078C, strain ctf18, active compounds read low 0.992 | S. cerevisiae deletion strains, locus YMR125W, strain sto1, active compounds read low 0.982 | S. cerevisiae deletion strains, locus YMR129W, active compounds read low 0.992 | S. cerevisiae deletion strains, locus YMR205C, strain PFK2, active compounds read low 0.991 | S. cerevisiae deletion strains, locus YMR223W, strain ubp8, active compounds read low 0.985 | S. cerevisiae deletion strains, locus YMR231W, strain pep5, active compounds read low 1.01 | S. cerevisiae deletion strains, locus YMR263W, strain SAP30, active compounds read low 0.976 | S. cerevisiae deletion strains, locus YMR307W, strain GAS1, active compounds read low 1.1 | S. cerevisiae deletion strains, locus YNL067W, strain RPL9B, active compounds read low 0.963 | S. cerevisiae deletion strains, locus YNL071W, strain lat1, active compounds read low 1.01 | S. cerevisiae deletion strains, locus YNL128W, strain TEP1, active compounds read low 0.956 | S. cerevisiae deletion strains, locus YNL153C, strain GIM3, active compounds read low 0.986 | S. cerevisiae deletion strains, locus YNL183C, strain NPR1, active compounds read low 0.998 | S. cerevisiae deletion strains, locus YNL209W, strain ssb2, active compounds read low 0.998 | S. cerevisiae deletion strains, locus YNL233W, strain BNI4, active compounds read low 0.977 | S. cerevisiae deletion strains, locus YNL248C, strain rpa49, active compounds read low 0.994 | S. cerevisiae deletion strains, locus YNL250W, strain rad50, active compounds read low 0.988 | S. cerevisiae deletion strains, locus YNL271C, strain bni1, active compounds read low 0.98 | S. cerevisiae deletion strains, locus YNL298W, strain CLA4, active compounds read low 1 | S. cerevisiae deletion strains, locus YNL307C, strain MCK1, active compounds read low 1 | S. cerevisiae deletion strains, locus YNL322C, strain KRE1 (second series), active compounds read low 1.02 | S. cerevisiae deletion strains, locus YNL322C, strain KRE1, active compounds read low 0.985 | S. cerevisiae deletion strains, locus YNR049C, strain mso1, active compounds read low 0.982 | S. cerevisiae deletion strains, locus YNR052C, strain pop2, active compounds read low 0.991 | S. cerevisiae deletion strains, locus YOL006C, strain TOP1, active compounds read low 1.01 | S. cerevisiae deletion strains, locus YOL012C, strain htz1 1.06 | S. cerevisiae deletion strains, locus YOL147C, strain pex11, active compounds read low 1 | S. cerevisiae deletion strains, locus YOR001W, strain rrp6, active compounds read low 0.996 | S. cerevisiae deletion strains, locus YOR061W, strain CKA2, active compounds read low 0.96 | S. cerevisiae deletion strains, locus YOR069W, strain VPS5, active compounds read low 0.98 | S. cerevisiae deletion strains, locus YOR070C, strain gyp1, active compounds read low 0.99 | S. cerevisiae deletion strains, locus YOR080W, strain dia2, active compounds read low 0.987 | S. cerevisiae deletion strains, locus YOR083W, strain WHI5, active compounds read low 0.987 | S. cerevisiae deletion strains, locus YOR106W, strain vam3, active compounds read low 0.983 | S. cerevisiae deletion strains, locus YOR136W, strain idh2, active compounds read low 0.986 | S. cerevisiae deletion strains, locus YOR144C, strain elg1, active compounds read low 0.984 | S. cerevisiae deletion strains, locus YOR184W, strain ser1, active compounds read low 0.998 | S. cerevisiae deletion strains, locus YOR231W, strain MKK1, active compounds read low 1.05 | S. cerevisiae deletion strains, locus YOR265W, strain rbl2, active compounds read low 0.988 | S. cerevisiae deletion strains, locus YOR270C, strain vph1, active compounds read low 0.976 | S. cerevisiae deletion strains, locus YOR290C, strain snf2, active compounds read low 0.997 | S. cerevisiae deletion strains, locus YOR316C, strain cot1, active compounds read low 0.971 | S. cerevisiae deletion strains, locus YPL051W, strain arl3, active compounds read low 0.998 | S. cerevisiae deletion strains, locus YPL055C, strain LGE1, active compounds read low 0.998 | S. cerevisiae deletion strains, locus YPL078C, strain atp4, active compounds read low 0.99 | S. cerevisiae deletion strains, locus YPL106C, strain sse1, active compounds read low 0.992 | S. cerevisiae deletion strains, locus YPL240C, strain hsp82, active compounds read low 1 | S. cerevisiae deletion strains, locus YPL241C, strain CIN2, active compounds read low 0.98 | S. cerevisiae deletion strains, locus YPL256C, strain CLN2, active compounds read low 1.05 | S. cerevisiae deletion strains, locus YPR119W, strain clb2, active compounds read low 0.997 | S. cerevisiae deletion strains, locus YPR141C, strain kar3, active compounds read low 0.972 | S. cerevisiae deletion strains, locus YPR163C, strain tif3, active compounds read low 0.995 | S. cerevisiae deletion strains, locus YPR167C, strain met16, active compounds read low 0.976 | S. cerevisiae deletion strains, strain wtn01, active compounds read low 0.995 | S. cerevisiae strains, strain wild type, active compounds read low 0.997
